Measured values published in PubChem BioAssay AID1986 (Sanford-Burnham Center for Chemical Genomics, 2009).
In all, about 290,000 compounds went through this assay and about 890 (0.31%) were called active. Cut-off read from the data, not from the text of the source: active = inhibition mostly above about 52% (no sharp cut-off); inactive = mostly below about 76%. The sample as a whole holds a higher share of actives than the screen did.

Experiment: cell-free HIV fusion peptide-binding blockers – biochemical, uHTS, fluorescence dequenching, primary screen (AID 1986)
Conditions: 30 min, stronger effect = higher value
[1] = measured here: repeat confirmation average inhibition, at 18.6 µM

SMILES | inhibition (at 20 µM) | inhibition [1] [%]
COc1ccccc1-c1ccc(/C=C2/C=C(CC(C)C)OC2=O)o1 | 40.1% (inactive) | 
Cc1nn(-c2ccccc2)c(Cl)c1/C=C1\SC(=S)N(CCCCCC(=O)O)C1=O | 33% (inactive) | 
CN(c1ccccc1)c1ccc(/C=C(\CCC(=O)O)c2nc3ccccc3s2)cc1[N+](=O)[O-] | 65% (active) | 
COc1ccc(NC(C)C(=O)Nc2ccc(C#N)cc2)cc1Cl (stereo not given) | 0.7% (inactive) | 
O=C(CCCl)Nc1cc(SCCO)cc([N+](=O)[O-])c1 | 0.1% (inactive) | 
CNc1ccc(Br)cc(C(=O)/C=C/c2cccc(Cl)c2Cl)c1=O | 61.9% (inactive) | 4.3
CCOC(=O)/C(C#N)=C\c1ccc(N2CCN(C/C=C/c3ccccc3)CC2)cc1 | 117% (active) | 
COC(=O)CC1COc2ccccc2N1C(=O)c1ccc(Cl)cc1 (stereo not given) | -3% (inactive) | 
Nc1ccc2c(c1)C/C(=C/c1ccco1)C2=O | 73.6% (active) | 
CCCCCOc1ccc(/C=c2\sc3nc(=O)c(-c4ccccc4)nn3c2=O)cc1OC | 51.8% (active) | 
O=C(O)CCN1C(=O)/C(=C/c2ccc(-c3nc4ccccc4s3)o2)SC1=S | 24.8% (inactive) | 
CC(C)C(=O)NNC(=O)c1csc(-c2cccs2)n1 | 0% (inactive) | 
N#Cc1c(NC(=S)NC(=O)c2ccccc2)sc2c1CCC2 | 14.9% (inactive) | 
O=C1/C(=C/c2ccc(N3CCCC3)cc2)NC(=S)N1C1CC1 | 65.9% (active) | 83.2
CCOC(=O)c1ccccc1N1C(=O)C2Sc3[nH]c(=O)sc3C(/C=C/c3ccccc3)C2C1=O (stereo not given) | 31.6% (inactive) | 
O=[N+]([O-])c1c(NCCO)cc(N2CCC3(CC2)OCCO3)c2nonc12 | -2.2% (inactive) | 
CCN(CC)c1ccc(/C=C2/SC(=O)N(C(C)C)C2=O)o1 | 2.5% (inactive) | 
CCOC(=O)c1sc(NC(=O)c2cc3n(n2)C(C(F)(F)F)CC(c2ccccc2)N3)c(C(=O)OCC)c1C (stereo not given) | 0.6% (inactive) | 
CCC(C)(C)NC(=O)CN(C(=O)C(=O)Nc1ccc2c(c1)OCCO2)N1CCOCC1 | 1.2% (inactive) | 
NC(=O)CSc1nc(C23CC4CC(CC(C4)C2)C3)nc2ccccc12 | -1.1% (inactive) | 
CCOC(=O)C(=Cc1ccc(-c2ccsc2C(=O)OC)o1)C(=O)OCC | 2.2% (inactive) | 
COCCCn1c(=O)/c(=C\c2ccccc2OC(F)F)s/c1=C(/C#N)C(=O)NC(C)C | 75.2% (inactive) | 5.3
Oc1ccc(Cl)cc1N=Nc1ccccc1 | -2.6% (inactive) | 
Cn1cnnc1SCC(=O)N1CCc2ccccc21 | -0.4% (inactive) | 

SMILES | inhibition (at 20 µM) | inhibition [1] [%]
COC(=O)[C@H](CCSC)NC(=O)NCCC1=CCCCC1 | 0.8% (inactive) | 
Nc1c(C(=O)N/N=C/c2ccccc2Cl)oc2nc(-c3ccccc3)cc(-c3ccco3)c12 | 51.3% (active) | 69.2
CC1=CN2C(=N)/C(=C/c3ccco3)C(=O)N=C2S1 | 7.9% (inactive) | 
COc1cc(/C=N/N=C2/NC(=O)C(CC(=O)O)S2)ccc1OCc1ccc(Cl)cc1 (stereo not given) | 51.8% (active) | 
CCOc1ccc(Br)cc1S(=O)(=O)N1CCC(C(N)=O)CC1 | -0.7% (inactive) | 
O=C(Nc1nnc(-c2ccco2)s1)C1CC1 | 0.3% (inactive) | 
Oc1c(/C=N/c2ccccn2)sc2ccccc12 | 6.4% (inactive) | 
COc1ccc(NC(=O)/C(C#N)=C\c2ccc(N3CCOCC3)o2)cc1 | 149% (inactive) | 
Cc1cc[n+](-c2[nH]c(=O)sc2/C=N/N=C(\[O-])c2ccccc2)cc1 | 10.5% (inactive) | 
CCN1CC=C2C(C#N)=C(N)C(C#N)(C#N)C(c3cc(Cl)ccc3Cl)C2C1 (stereo not given) | 2.6% (inactive) | 
CCC(C)N1C(=O)/C(=C/c2c(NCCCOC(C)C)nc3c(C)cccn3c2=O)SC1=S (stereo not given) | 75.6% (active) | 144
COC(=O)c1cccc(Cn2nnc3ccccc3c2=O)c1 | 0.9% (inactive) | 
CCOC(=O)c1nnn(-c2nonc2N)c1CN1CCCC1 | -0.2% (inactive) | 
Cc1ccc(Cn2c(/C=C/c3ccco3)nc3ccccc32)cc1 | 28.5% (inactive) | 
CC(Oc1ccccc1)C(=O)Nc1oc(-c2ccco2)c(-c2ccco2)c1C#N (stereo not given) | 76.1% (active) | 
Clc1ccc2nc3c4ccccc4cnn3c2c1 | 0% (inactive) | 
CC(C)(C)c1ccc(C(=O)Nc2cccc3ncccc23)cc1 | 62% (active) | 65.1
CCOc1cc(/C=C2/C(=O)ON=C2C)cc(Br)c1O | 57.8% (active) | 51.8
CC1=NN(c2nc(-c3ccc(Cl)cc3)cs2)C(=O)C1 | -1.9% (inactive) | 
CCN(CC)c1ccc(NC(=O)COC(=O)/C=C/c2nc3ccccc3s2)cc1 | -1.3% (inactive) | 
CCOC(=O)c1c(-c2ccc(OC)cc2)csc1/N=C/C1=C(O)CCCC1=O | 71.6% (active) | 
CC(C)(C)OC(=O)N1CCC(c2c(C(=O)NC3CC3)cnn2-c2ccc(Cl)cc2)CC1 | 3.6% (inactive) | 
CCN(CC)c1ccc(-c2nc3cnccc3n2C)cc1 | 0.4% (inactive) | 
CCCNC(=O)Cn1c(=O)/c(=C\c2ccc(-c3cccc([N+](=O)[O-])c3)o2)s/c1=C\C(=O)C(C)(C)C | 23.1% (inactive) | 

SMILES | inhibition (at 20 µM) | inhibition [1] [%]
Cn1cnnc1SCC(=O)Nc1ccc(Cl)cc1 | 1.9% (inactive) | 
COCCSc1nnc(NC(=O)c2ccc(NC(=O)C(C)C)cc2)s1 | 1.5% (inactive) | 
COc1cc(/C=C(\C#N)c2nc(-c3cc4ccccc4oc3=O)cs2)ccc1O | 31.9% (inactive) | 
O=C(CN1C(=O)C2CC=CCC2C1=O)NCc1cccs1 (stereo not given) | -0.4% (inactive) | 
CSc1ncc(CN2CCCC(C(=O)c3ccc(C(C)(C)C)cc3)C2)cn1 (stereo not given) | 2.1% (inactive) | 
Cc1ccc(NC(=S)NCCN(C2CCCCC2)C2CCCC2)cc1C | 0.4% (inactive) | 
CCOc1ccccc1N1CC(C(=O)Nc2ccccc2N2CCOCC2)CC1=O (stereo not given) | -1.3% (inactive) | 
Cc1ccccc1NC(=O)CN1C(=O)S/C(=C\c2ccc(-c3cccc(C(=O)O)c3C)o2)C1=O | 32% (inactive) | 
O=C(COc1ccc(F)cc1)N(Cc1cccs1)C1CCS(=O)(=O)C1 (stereo not given) | 3.2% (inactive) | 
O=C1NC(=S)/C(=C\c2ccc(-c3ccccc3Cl)o2)S1 | 70.7% (inactive) | 0.5
CCOc1ccc2nc(SCC(=O)c3ccc(C)s3)sc2c1 | 0% (inactive) | 
CCCCc1ccc(S(=O)(=O)N2CCN(C(=O)c3ccco3)CC2)cc1 | 2% (inactive) | 
Cc1ccc(CN(C(=O)Cn2nnc3ccccc32)C(C(=O)NCc2ccco2)c2ccc(C)o2)cc1 (stereo not given) | 0.4% (inactive) | 
COc1cc2c(cc1NC(=S)NC(=O)/C=C/c1ccco1)oc1ccccc12 | 67.5% (active) | 
O=C(N/N=C/c1cccc([N+](=O)[O-])c1O)C(O)(c1ccccc1)c1ccccc1 | 11% (inactive) | 
CCOc1ccc(-n2cnnn2)cc1S(=O)(=O)NC1CC1 | 0.2% (inactive) | 
CCS(=O)(=O)Nc1cccc(C2=NN(S(C)(=O)=O)C(c3cccs3)C2)c1 (stereo not given) | 0.5% (inactive) | 
N#C/C(=C\c1ccc(N2CCCCC2)o1)C(=O)Nc1cccc(Br)c1 | 21.6% (inactive) | 
CN(C)S(=O)(=O)c1cccc(C(=O)OCC(=O)NCc2ccc3c(c2)OCO3)c1 | 0.4% (inactive) | 
COc1ccc(Cl)cc1N1C(=O)CN(Cc2cc(OC)c(OC)c(OC)c2)C1=S | 1% (inactive) | 
O=C(CN1C(=O)NC2(CCCCCCC2)C1=O)N1CCN(C(=O)c2ccco2)CC1 | 1.6% (inactive) | 
N#C/C(=C\c1ccc(-c2nc3ccccc3s2)o1)C(N)=O | 2.1% (inactive) | 
O=[N+]([O-])c1ccc(/C=C/C2=NN(c3ccccc3)C(c3ccco3)C2)o1 (stereo not given) | 18.7% (inactive) | 
CCOc1ccc2nc(NC(=O)C34CC5CC(CC(NC(C)=O)(C5)C3)C4)sc2c1 | -1.2% (inactive) | 

SMILES | inhibition (at 20 µM) | inhibition [1] [%]
O=C1N=C(N2CCCC2C(=O)O)S/C1=C\c1ccco1 (stereo not given) | 52.2% (active) | 
C=CCN1C(=O)/C(=C/c2ccc(N(C)C)cc2)S/C1=N\c1nnc(CC)s1 | 61.5% (active) | 
CCOC(=O)c1sc2nc3c(SCC(=O)O)cc(C(=O)c4ccccc4O)cn3c(=O)c2c1C | 49.9% (inactive) | 
Nc1c(C(=O)N/N=C/c2ccc(F)cc2)oc2nc(-c3ccccc3)cc(-c3ccco3)c12 | 44.8% (inactive) | 
CCOC(=O)c1ccc(N2C(=O)c3n[nH]c(C)c3C2c2ccco2)cc1 (stereo not given) | -0.8% (inactive) | 
N#CC1=C(N)SC(N)=C(C#N)C1c1ccc(C(F)(F)F)cc1 | 18.6% (inactive) | 
CCOC(=O)CC1C(=O)NCCN1c1nc2c(C)cccn2c(=O)c1/C=C1\SC(=S)N(C(C)CC)C1=O (stereo not given) | 137% (inactive) | 
CCCn1cc(CN2CCC(Cc3cccc(F)c3)(C(=O)OCC)CC2)c(C)n1 | -3.2% (inactive) | 
COC(=O)c1nn(-c2ccc(OC)cc2)ccc1=O | -2.9% (inactive) | 
N#Cc1c2nc3ccccc3nc2n2cc(NC(=O)c3ccc(F)cc3)ccc12 | 76.7% (inactive) | -2.2
CCOc1ccccc1C(=O)NC1CCN(Cc2ccccc2)CC1 | -0.3% (inactive) | 
COc1cc2c(cc1OC)-c1cc3ccc4c(c3c[n+]1CC2)OCO4 | 120% (active) | 70.7
COc1ccc(Cc2noc(-c3ccccc3)n2)cc1OC | 61.8% (active) | 
O=C(O)c1cccc(-c2ccc(/C=N/n3cnnc3)o2)c1 | 1.6% (inactive) | 
N#C/C(=C/c1ccc(OCc2ccc(C(=O)O)cc2)c(Br)c1)c1cccc(F)c1 | 87.9% (active) | 
N/C(CC(=O)NC1CCCCC1)=N\OCC(=O)Nc1ccc(Cl)c(Cl)c1 | 1.7% (inactive) | 
CCOC(=O)C(C)c1nc2ccccc2[nH]c1=O (stereo not given) | -0.4% (inactive) | 
CC1=CC2=NC(=O)/C(=C\c3ccc(-c4ccc(Cl)cc4)o3)C(=N)N2O1 | 13.2% (inactive) | 
CC(C)(C)c1ccc(NC(=S)NCCc2ccccn2)cc1 | -0.5% (inactive) | 
O=C(O)CN1C(=O)/C(=C\c2ccccc2OCc2ccc(F)cc2)SC1=S | 60.3% (inactive) | 36.9
O=C(O)CS(=O)CC(=O)Nc1cccc(C(F)(F)F)c1 (stereo not given) | 0.3% (inactive) | 
COc1ccccc1NS(=O)(=O)c1ccc(N/N=C/c2c(C)nn(-c3ccccc3)c2N2CCCC2)c([N+](=O)[O-])c1 | -5.2% (inactive) | 
